Rows were chosen to be rich in hits. Some 3.8% of all compounds tested hit in one or more screens of this group.
FH mod = Identification of activators of human fumarate hydratase by quantitative high-throughput screening. Fumarate hydratase, mitochondrial (Homo sapiens), P07954. FH coupled MDH/diaphorase resazurin fluorescence, 15 min. Potency, µM (series often up to 79.9 µM), inactives show at the highest dose activity change, negative = inhibition, usual class: inhibitors. 54,000 tested, 0.22% active; note: potency is the fitted concentration of half-maximal effect; % is set by controls: 0 for no effect and ±100 for the full control effect; the screen sought activators but most active calls are inhibition curves; nearly all actives have a fitted effect of over 45% in size
DRV1 agonist = qHTS for Agonists of Human Resolvin D1 Receptor DRV1 | Probable G-protein coupled receptor 32 (Homo sapiens), O75388 | CHO-K1 GPR32 beta-arrestin PathHunter luminescence, 90 min; zero percent set by DMSO-only wells | activation, % at 76.9 µM | 48,000 tested, 2.5% active;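 active = activation of at least 60% and not above a set upper limit, about 1 call in 100 departs from these limits; inconclusive = activation of 40% to 60%, or above that upper limit; inactive = activation under 40%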; note: 0% is about no effect
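Step 1: seed CHO-K1 GPR32 beta-arrestin cells, 2,500/well, overnight at 37 °C. Step 2: add compounds, 90 min at 37 °C. Step 3: detection reagent, 1 h ambient, then luminescence.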
NTMT1 inh = Primary qHTS for Inhibitors of N-terminal methyltransferase 1 (NTMT1): MTaseGlo Assay; NTMT1 MTase-Glo SAH luminescence, purified enzyme; AID 1645870, 2021; 59,000 tested, 2.5% active; Potency, µM (top dose mostly 114 µM), for inactives: at the top dose activity change, negative = inhibition, hits mostly inhibitors;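 note: potency is the fitted concentration of half-maximal effect; plate controls were DMSO vehicle for no effect and no enzyme for full effect; nearly all actives have a fitted effect of over 65% in size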
Target sequence (Q9BV86 whole entry, looked up): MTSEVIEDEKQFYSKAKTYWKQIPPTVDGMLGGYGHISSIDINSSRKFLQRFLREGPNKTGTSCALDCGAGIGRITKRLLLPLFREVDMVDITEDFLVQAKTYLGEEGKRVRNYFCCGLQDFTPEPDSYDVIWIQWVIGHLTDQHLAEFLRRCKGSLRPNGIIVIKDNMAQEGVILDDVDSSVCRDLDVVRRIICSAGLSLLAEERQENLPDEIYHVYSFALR
SKOV3 invasion = Primary qHTS assay for Inhibitors of ovarian cancer metastasis using an organotypic tumor microenvironment (TME) model; 46,000 tested, 0.1% active; AID 1963576, 2024; SKOV3ip1-GFP adhesion/invasion on 3D omental model, fluorescence; Potency, µM (top dose mostly 45.8 µM), for inactives: at the highest dose activity change, negative = inhibition, hits mostly inhibitors;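 note: potency is the fitted concentration of half-maximal effect; plate controls were DMSO wells for no effect and tomatine positive control wells for full effect; nearly all actives have a fitted effect of over 65% in size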
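Adhesion/invasion was scored as fixed GFP-labeled SKOV3ip1 cell counts (488/509 nm), normalized to DMSO and tomatine controls. Cancer cells in serum-free medium, with four compound doses (0.36-46 umol/L), sat 2 hr at RT then 16 hr at 37 C on a 48 hr fibroblast/mesothelial/ECM culture.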
Numbers without * were called inactive; i = inactive; u = inconclusive; x = not tested or not shown; ! = not confirmed by another sample; [ ] = another dose, or the depositor's remark. Unless noted, calls come from the whole dose curve; as a rule, active = well fitted curve in the direction sought with a large enough effect; inconclusive = small, poorly fitted or top-dose-only effect, or another doubt; inactive = no such curve, though single readings can be large; an effect the other way counts as inactive or inconclusive.

SMILES	FH mod	DRV1 agonist	NTMT1 inh	SKOV3 invasion
C#C[C@]1(O)CC[C@H]2[C@@H]3CCc4cc(OC5CCCC5)ccc4[C@H]3CC[C@@]21C	u	68.0*	15.6%[57.5 µM]	x
CC(=O)c1cccc(NC(=O)c2nc3ccccc3n(C)c2=O)c1	-2.5%	62.1*	25.1µM*	-8.2%
Oc1ccc(C2CCN(c3ccnc4ccccc34)CC2)cc1O	-13.3%[53.3 µM]	x	10µM*!	19.0%
C=C[C@H]1[C@H](O[C@@H]2O[C@H](CO)[C@@H](O)[C@H](O)[C@H]2O)OC=C(C(=O)OC)[C@H]1C[C@@H]1N[C@H](C(=O)O)Cc2c1[nH]c1ccccc21	-0.6%[53.3 µM]	x	-19.1%[29.8 µM]	x
Cc1[nH]c(=O)[nH]c(=O)c1S(=O)(=O)N1CCN(c2cccc(Cl)c2)CC1	0.3%	9.3	-13.9%	-3.5%
COc1ccc(OC)c(CNC(=O)c2cnc(N(C)C)nc2)c1	0.8%	3.5	26.3%	1.8%
COc1cc(Cl)c(NS(=O)(=O)c2ccc(-c3coc(C)n3)cc2)c(OC)c1	-1.8%	82.6*	0.5%	i
Cc1c(Cl)cccc1NC(=O)c1cccc(NC(=O)N2CCSc3ncccc32)c1	-7.8%	6.6	-0.1%	-1.9%
COc1cc2c(C(=O)N3CCN(c4cccc(C(F)(F)F)c4)CC3)cn(CC(C)C)c(=O)c2cc1OC	-9.3%	-29.5	0.9%	0.6%
CCOc1ccc(NC(=O)Nc2ccc3snnc3c2)cc1	6.5%	86.9*	3.9%	i
CCc1ccc(Sc2cc(C(=O)NCc3cccc(OC)c3)c3ccccc3n2)cc1	-3.8%	5.6	-21.8%	i
CCCCCCCCCCCCOCCOCCOCCOCCOCCOCCOCCOCCOCCO	-15.4%[53.3 µM]	99.0*	u	x
CC(C)(O)C1CC=C(C(=O)OC[C@H]2O[C@@H](OC(=O)C3=CCC(C(C)(C)O)CC3)[C@H](O)[C@@H](O)[C@@H]2O)CC1 (stereo partly drawn)	1.5%[53.3 µM]	x	5.7%[29.8 µM]	x
CC(=O)Nc1ccc2nc(SCCOc3ccccc3)sc2c1	-5.5%	118.3*	-11.0%	0.3%
Clc1ncoc1-c1c[nH]c2ccccc12	-4.4%	x	-12.7%[57.5 µM]	x
Oc1c(C(c2ccc(Cl)cc2Cl)N2CCOCC2)sc2nc(-c3ccco3)nn12 (stereo not drawn)	-2.6%	89.9*	17.6%	-9.0%
CCc1ccccc1NC(=O)Cn1nc(-c2cc(C)ccc2C)c2c(c1=O)CCCC2	u	-6.2	89.1µM*	i
Cc1cc2[nH]c(=O)c(=O)[nH]c2cc1S(=O)(=O)N1CCN(c2ccccc2)CC1	u	95.0*	-23.7%	i
CC(C)=CCC/C(C)=C/COCC1OC(n2ccc(=O)[nH]c2=O)C(O)C1O (stereo not drawn)	2.6%[53.3 µM]	x	-4.3%[29.8 µM]	x
COc1ccc(S(=O)(=O)N(CC(=O)NC(C)c2ccccc2)c2ccc(C)cc2)cc1OC (stereo not drawn)	u	76.1*	-1.6%	u
CCOC(=O)c1ccc(NC(=O)c2sc3nc4n(c(=O)c3c2C)CCC4)cc1	u	-4.3	2.7%	4.9%
O=C(O)c1ccccc1Nc1ccccc1	-25.2%[53.3 µM]	15.2	x	x
COc1ccccc1Cc1nc2ccccc2nc1SCC(=O)N1CCC(C)CC1	-22.4%	64.4*	3.6%	5.1%
CCc1cccc(CC)c1NC(=O)c1cc(S(=O)(=O)N2CCc3ccccc32)cn1C	7.2%	20.0	14.4%	i
COc1ccc(-c2cnc3ccc(NCc4ccc(S(N)(=O)=O)cc4)nn23)cc1OC	-7.5%	x	u	x
SMILES	FH mod	DRV1 agonist	NTMT1 inh	SKOV3 invasion
Cc1ccc(NC(=O)CN2C(=O)N/C(=C\c3cccn3-c3ccc(C(=O)NS(C)(=O)=O)cc3)C2=O)cc1	x	x	79.4µM*	x
CC(CC1c2ccccc2CCc2ccccc21)CN(C)C (stereo not drawn)	0.0%[53.3 µM]	-13.3	12.6µM*	x
Cc1cc(N2CCC(C)CC2)nc2ccc(NC(=O)Cc3ccccc3Br)cc12	-13.2%	11.2	4.5%	-1.4%
O=C(NCC1CCN(Cc2cccc(Cl)c2)CC1)c1cc2ccc3cccnc3c2[nH]1	8.7%	-2.1	5.6%	-1.2%
CCCCN1C(=O)C(O)(CC(=O)c2ccc(C)cc2C)c2cc(Br)ccc21 (stereo not drawn)	u	-3.7	12.9%	u
CCOC(=O)C1CCN(S(=O)(=O)c2ccc3c(c2)NC(=O)C(C)C(=O)N3)CC1 (stereo not drawn)	-16.7%	8.5	1.4%	-1.9%
Cc1cc(C)c2c(=O)cc(CSc3n[nH]c(C)n3)[nH]c2c1	-4.6%	7.2	6.3%	-0.4%
CCc1cccc(Nc2nn3c(=O)c4ccccc4nc3s2)c1	x	x	8.3%	x
COc1ccc(-c2nnn3c2nc(NCc2ccccc2)c2ccccc23)cc1	-0.3%	22.3	-7.9%	50.5%
